# Test results from the antibiotic and cytotoxicity screens of Wong et al. (2023).
# In all, about 39,000 compounds went through this assay and about 3,300 (8.5%) were called active. Only a selection was taken, and actives are over-represented in it overall.
# Tested on: HepG2
# Test: cytotoxicity call (relative viability < 0.9)
# Settings: 10 µM
row,SMILES,cytotoxicity call
1,COc1cc2c(cc1C=O)OCO2,inactive
2,CC(C(O)c1ccccc1)N(C)C (stereo not given),inactive
3,NC1(c2ccccc2F)CCCC1,inactive
4,Oc1cc(Cl)ccc1Oc1ccc(Cl)cc1Cl [listing 2 of 2 here],active
5,CNC1C(O)C(OC2C(N)CC(N)C(OC3OC(C(C)O)C(O)C(O)C3N)C2O)OCC1(C)O (stereo not given),inactive
6,c1nc(N2CCN3CCC[C@H]3C2)c2[nH]cnc2n1,inactive
7,CC1(C)C(=O)C=CC2(C)C1=C(O)C(=O)C1(C)C2CCC2(C)C(c3ccoc3)CC3OC321 (stereo not given),active
8,Cc1ccc(OC(=O)N(C)C[C@H]2OCc3ccccc3-c3c(n(C)c4ccccc34)C(=O)N([C@@H](C)CO)C[C@@H]2C)cc1,active
9,CC(C)C12CN3CCN(CC(C3)C1=O)C2,inactive
10,CN1C(=O)[C@@]23C[C@]4([C@@]56C[C@]78SS[C@](CO)(C(=O)N7[C@@H]5Nc5ccccc56)N(C)C8=O)c5ccccc5N[C@H]4N2C(=O)[C@@]1(CO)SS3,active
11,C[C@]12C(=O)OC(=O)[C@]1(C)[C@H]1CC[C@H]2O1,active
12,COC1C(O)C(C)OC(OC2CCC3(C)C4CCC5(C)C(C6=CC(=O)OC6)CCC5(O)C4CCC3(O)C2)C1O (stereo not given),inactive
13,O[C@@]12CCCC[C@@H]1CNCC2,inactive
14,COCCN1[C@@H]2CC[C@H]1CN(c1ncccn1)C2,inactive
15,N[C@@H](c1ccccc1)[C@@H](N)c1ccccc1,inactive
16,CCCC(=O)O[C@H]1CN2CC[C@H](O)[C@@H]2[C@@H](O)[C@@H]1O,inactive
17,CC(C)c1cccc2c1OCC[C@H](N)[C@@H]2O,inactive
18,COC(=O)[C@@]1(Cc2ccccc2CN=[N+]=[N-])N=C(c2ccc(OCCCO)cc2)O[C@H]1c1ccccc1N=[N+]=[N-],inactive
19,O=C(c1ccno1)N1C[C@@H]2CCN[C@@H]2C1,inactive
20,N[C@@]1(C(=O)O)CC[C@@H](C(=O)O)C1.N[C@]1(C(=O)O)CC[C@H](C(=O)O)C1,inactive
21,CN1CCN(C(=O)[C@H]2C[C@H]3CN(c4ncccn4)C[C@@H]3N2C)CC1,inactive
22,NCCc1cc(O)c(O)cc1O,inactive
23,CN(C)C(=S)SSC(=S)N(C)C,active

row,SMILES,cytotoxicity call
1,C1CO[C@H]2[C@@H](C1)CNC[C@H]2N1CCOCC1,inactive
2,CC(C)c1ccc2c(c1O)CCC1C3=C(CCC21C)C(=O)OC3 (stereo not given),inactive
3,C#CC1(O)C=CC2C3CCC4=CC(=O)CCC4C3CCC21CC (stereo not given),inactive
4,Cc1cc(O)c2c(=O)c3c(O)cc(O)c4c5c(O)cc(O)c6c(=O)c7c(O)cc(C)c8c1c2c(c34)c(c78)c65,active
5,CNC(=O)Oc1ccc2c(c1)C1(C)CCN(C)C1N2C (stereo not given),active
6,CC(C)NC(=O)[C@H]1CCS(=O)(=O)[C@H]2CNC[C@@H]12,inactive
7,CC12CCC(=O)C=C1C=CC1C2CCC2(C)C1CCC2(O)CCC(=O)[O-].[K+] (stereo not given),inactive
8,Cc1ccc(OC(=O)N(C)C[C@@H]2OCc3ccccc3-c3c(n(C)c4ccccc34)C(=O)N([C@@H](C)CO)C[C@@H]2C)cc1,inactive
9,Cc1c(N)nc([C@H](CC(N)=O)NC[C@@H](N)C(N)=O)nc1C(=O)N[C@H](C(=O)N[C@@H](C)[C@H](O)[C@@H](C)C(=O)N[C@@H](C(=O)NCCc1nc(-c2nc(C(=O)NCCC[S+](C)C)cs2)cs1)[C@@H](C)O)[C@@H](O[C@H]1O[C@H](CO)[C@H](O)[C@@H](O)[C@H]1O[C@H]1O[C@H](CO)[C@@H](O)[C@H](OC(N)=O)[C@@H]1O)c1c[nH]cn1,inactive
10,CN1CCc2cc3c(cc2C1C1OC(=O)c2c1ccc1c2OCO1)OCO3 (stereo not given),inactive
11,CC(C)(C)NCC(O)c1cc(Cl)c(N)c(Cl)c1.Cl (stereo not given),inactive
12,NC(=O)c1cn([C@@H]2O[C@H](CO)[C@@H](O)[C@H]2O)c2ncnc(N)c12,active
13,C1CNC[C@@H](N2CCCC2)C1,inactive
14,NC(N)=NOCC[C@H](N)C(=O)O,inactive
15,C/C=C(\C)C(=O)O[C@H]1C[C@@H](OC(C)=O)[C@@]2(C(=O)OC)CO[C@H]3[C@@H](O)[C@@](C)([C@]45O[C@@]4(C)[C@H]4C[C@@H]5O[C@H]5OC=C[C@@]54O)[C@H]4[C@]1(CO[C@]4(O)C(=O)OC)[C@@H]32,inactive
16,O=[N+]([O-])c1ccc([As](=O)(O)O)cc1 [listing 1 of 2 here],inactive
17,CC1=C(O)C(=O)C=C2C1=CC=C1C2(C)CCC2(C)C3CC(C)(C(=O)O)CCC3(C)CCC12C (stereo not given),active
18,CC(C)C[C@@H]1NC[C@@H]2CCCN2C1=O,inactive
19,Cc1c(N)nc([C@H](CC(N)=O)NC[C@@H](N)C(N)=O)nc1C(=O)N[C@H](C(=O)N[C@@H](C)[C@H](O)[C@@H](C)C(=O)N[C@@H](C(=O)NCCc1nc(-c2nc(C(=O)NCCC[S+](C)C)cs2)cs1)[C@@H](C)O)[C@@H](O[C@H]1O[C@H](CO)[C@H](O)[C@@H](O)[C@H]1O[C@H]1O[C@H](CO)[C@@H](O)[C@H](OC(N)=O)[C@@H]1O)c1cnc[nH]1,inactive
20,OCCN(CCO)CCO,inactive
21,CCN1C(=O)/C(=C/c2ccc[nH]2)C(=O)NC1=S,inactive
22,C=CCN1CCC23c4c5ccc(O)c4OC2C(=O)CCC3(O)C1C5.Cl (stereo not given),inactive
23,CNC(=O)Oc1ccc2c(c1)[C@]1(C)CCN(C)[C@@H]1N2C.CNC(=O)Oc1ccc2c(c1)[C@]1(C)CCN(C)[C@@H]1N2C.O=S(=O)(O)O,inactive

row,SMILES,cytotoxicity call
1,CN1C[C@H]2CON[C@@H]2C1,inactive
2,Cl.NCC(CC(=O)O)c1ccc(Cl)cc1 (racemic),inactive
3,CN1CCN([C@@H](CN)c2ccc3c(c2)OCO3)CC1,inactive
4,O=C(C1CCCC1)N1C[C@@H]2CCNC[C@@H]21,inactive
5,CO[C@@H]1[C@H](OC(=O)NC(=O)CCl)CC[C@]2(CO2)[C@H]1[C@@]1(C)O[C@@H]1CC=C(C)C,inactive
6,CCC(C)C1OC2(C=CC1C)CC1CC(CC=C(C)C(OC3CC(OC)C(OC4CC(OC)C(O)C(C)O4)C(C)O3)C(C)C=CC=C3COC4C(O)C(C)=CC(C(=O)O1)C34O)O2 (stereo not given) [ABAMECTIN (avermectin B1a shown) ],active
7,NCCc1[nH]nc2c1CCCC2,inactive
8,COc1ccc(N(C(=O)Oc2c(C)cccc2C)c2ccnc(Nc3ccc(N4CCN(C)CC4)cc3)n2)c(OC)c1,inactive
9,O=C1C2CCN(CC2)C1(CO)CO,inactive
10,COC(=O)C1(O)C[C@H]2CC[C@@H](C1)N2C (stereo not given in full),inactive
11,C[C@H]1CN([C@@H](C)CO)C(=O)c2c(c3ccccc3n2C)-c2ccccc2CO[C@@H]1CN(C)C(=O)Oc1ccccc1,inactive
12,COc1cccc(-c2ccc3c(CCN)c[nH]c3c2)c1,active
13,COc1cccc(C=O)c1OC,inactive
14,Cn1c(CCN)nc2ccccc21,inactive
15,O=C(OC1CC2CCC(C1)[N+]21CCCC1)C(O)(c1ccccc1)c1ccccc1.[Cl-] (stereo not given),inactive
16,Cc1[nH]c2ccc(O)cc2c1CCN,inactive
17,Oc1ccccc1N1CCNCC1,inactive
18,N[C@H]1CCN(c2cccnc2)C1,inactive
19,C[C@@H]1O[C@@H](O[C@H]2CC[C@]3(C=O)[C@H]4CC[C@]5(C)[C@@H](C6=CC(=O)OC6)CC[C@]5(O)[C@@H]4CC[C@]3(O)C2)[C@H](O)[C@H](O)[C@H]1O,active
20,Oc1cc(Cl)ccc1Oc1ccc(Cl)cc1Cl [listing 1 of 2 here],inactive
21,Cc1ccc2c(CCN)c(C)n(C)c2c1,active
22,N#Cc1cccnc1,inactive
23,CC12CCC(=O)C=C1CCC1C2CCC2(C)C(O)CCC12 (stereo not given),inactive

row,SMILES,cytotoxicity call
1,O=c1cccc2n1C[C@@H]1CNC[C@H]2C1,inactive
2,C=CC=CCC1=C(C)C(OC(=O)C2C(C=C(C)C)C2(C)C)CC1=O (stereo not given),inactive
3,CC(=O)O[C@@]12CO[C@@H]1C[C@H](O)[C@@]1(C)C(=O)[C@H](O)C3=C(C)[C@@H](OC(=O)[C@H](O)[C@@H](NC(=O)c4ccccc4)c4ccccc4)C[C@](O)([C@@H](OC(=O)c4ccccc4)[C@H]21)C3(C)C,active
4,NCC1(c2ccc(Cl)cc2)CC1,inactive
5,CCCCS(=O)(=O)N1C[C@H]2CNC[C@@H]2C1,inactive
6,C=C1[C@H]2CC[C@H]3[C@]4(C)C[C@H](O[C@H]5O[C@@H](CO)[C@@H](OS(=O)(=O)O)[C@H](OS(=O)(=O)O)[C@H]5OC(=O)CC(C)C)C[C@@H](C(=O)O)[C@H]4CC[C@]3(C2)[C@H]1O,inactive
7,C[C@@]12NC(=O)CN1CCc1ccccc12,inactive
8,CN1CC(=O)N(c2cccnc2)C[C@]12CCNC2,inactive
9,O=[N+]([O-])c1ccc([As](=O)(O)O)cc1 [listing 2 of 2 here],active
10,Cl.NCCc1ccccc1,inactive
11,Nc1ccccc1N1CCNCC1,inactive
12,COc1cc2c3cc1Oc1c(OC)c(OC)cc4c1C(Cc1cccc(c1)Oc1ccc(c(O)c1)CC3N(C)CC2)N(C)CC4.Cl.Cl (stereo not given),active
13,C[C@H](CO)N1C[C@H](C)[C@H](CN(C)C(=O)Oc2cccc3ccccc23)OCc2cnnn2CCCC1=O,inactive
14,CN(C)[C@@H](CN)c1cn(C)c2ccccc12,inactive
15,CCN(Cc1ccc(Cl)nc1)C(=C[N+](=O)[O-])NC,inactive
16,Cc1ccc(OC(=O)N(C)C[C@H]2OCc3ccccc3-c3c(n(C)c4ccccc34)C(=O)N([C@H](C)CO)C[C@@H]2C)cc1,active
17,COc1ccc(C2(CN)CCOCC2)cc1,inactive
18,CNC(=O)[C@@H]1COC[C@@H]2CN(CC(C)C)C[C@@H]21,inactive
19,CN1CCCN(Cc2ccc(CN)cc2)CC1,inactive
20,CC1OC(OC2C=C3CCC4C(CCC5(C)C(c6ccc(=O)oc6)CCC45O)C3(C)CC2)C(O)C(O)C1O (stereo not given),active
21,C[C@@H]1CN([C@H](C)CO)C(=O)CCCn2nncc2CO[C@H]1CN(C)C(=O)Oc1cccc2ccccc12,inactive
